Source: the supplement of paper PMC10849652
The full data set covers some 8,800 targets. This sample favours those with a hit. About 0.5% of all pairs of compound and target were hits. Values without a mark were called inactive.

Assays:
Assay in all cases: log2 fold change, soluble protein after heating vs DMSO (PISA); higher = thermal stabilisation; K562 lysate, 10 uM; active = over 0.2 and 3.5 SD of the protein, either way, in both replicates (recomputed)
alvocidib = compound: CN1CC[C@H](c2c(O)cc(O)c3c(=O)cc(-c4ccccc4Cl)oc23)[C@H](O)C1 [alvocidib]
Procedure, shortened: (§1)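 Thermal stability, expressed as log-two fold change relative to solvent controls, is given from duplicates. Crude K562 extract in PBS pH 7.4 with 1 mM MgCl2, at 1 mg/mL protein, was treated with 10 μM compound for 30 min and heated in aliquots for 3 min across 48°C-58°C. After pooling, adjustment to 0.5% NP-40 at 4°C and centrifugation at 21,000xg for 90 min, supernatant protein was measured by TMTpro 16plex LC-MS/MS with channel sums equalised.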

Tubastatin A = compound: CN1CCc2c(c3ccccc3n2Cc2ccc(C(=O)NO)cc2)C1 [Tubastatin A]
Procedure, shortened: as §1

[1] = compound: CNC(=O)C1=CC=CC=C1NC2=NC(=NC=C2Cl)NC3=C(C=C(C=C3)N4CCOCC4)OC
Procedure, shortened: as §1

defactinib = compound: CNC(=O)c1ccc(Nc2ncc(C(F)(F)F)c(NCc3nccnc3N(C)S(C)(=O)=O)n2)cc1 [defactinib]
Procedure, shortened: as §1

[2] = compound: CNc1nc(-c2ccc3c(N)n[nH]c3c2)cc(N2C[C@@H](C(=O)NC3CCCCC3)CC[C@H]2C)n1
Procedure, shortened: as §1

encorafenib = compound: COC(=O)N[C@@H](C)CNc1nccc(-c2cn(C(C)C)nc2-c2cc(Cl)cc(NS(C)(=O)=O)c2F)n1 [encorafenib]
Procedure, shortened: as §1

[3] = compound: COC(=O)[C@H](CCSC)NC(=O)C1=C(C=C(C=C1)NC[C@H](CS)N)C2=CC=CC=C2
Procedure, shortened: as §1

alisertib = compound: COc1cc(Nc2ncc3c(n2)-c2ccc(Cl)cc2C(c2c(F)cccc2OC)=NC3)ccc1C(=O)O [alisertib]
Procedure, shortened: as §1

[4] = compound: COc1cc2nc(-c3cc(F)ccc3O)nc(N[C@@H]3CNC[C@H]3C(C)(C)O)c2cc1OC
Procedure, shortened: as §1

gefitinib = compound: COc1cc2ncnc(Nc3ccc(F)c(Cl)c3)c2cc1OCCCN1CCOCC1 [gefitinib]
Procedure, shortened: as §1

lapatinib = compound: CS(=O)(=O)CCNCc1ccc(-c2ccc3ncnc(Nc4ccc(OCc5cccc(F)c5)c(Cl)c4)c3c2)o1 [lapatinib]
Procedure, shortened: as §1

pictilisib = compound: CS(=O)(=O)N1CCN(Cc2cc3nc(-c4cccc5[nH]ncc45)nc(N4CCOCC4)c3s2)CC1 [pictilisib]
Procedure, shortened: as §1

crizotinib = compound: C[C@@H](Oc1cc(-c2cnn(C3CCNCC3)c2)cnc1N)c1c(Cl)ccc(F)c1Cl [crizotinib]
Procedure, shortened: as §1

[5] = compound: C[C@H](C1=CC=C(C=C1)C(=O)NC2=C3C=CNC3=NC=C2)N
Procedure, shortened: as §1

duvelisib = compound: C[C@H](Nc1ncnc2nc[nH]c12)c1cc2cccc(Cl)c2c(=O)n1-c1ccccc1 [duvelisib]
Procedure, shortened: as §1

gandotinib = compound: Cc1cc(Nc2cc(CN3CCOCC3)c3nc(C)c(Cc4ccc(Cl)cc4F)n3n2)n[nH]1 [gandotinib]
Procedure, shortened: as §1

tozasertib = compound: Cc1cc(Nc2cc(N3CCN(C)CC3)nc(Sc3ccc(NC(=O)C4CC4)cc3)n2)n[nH]1 [tozasertib]
Procedure, shortened: as §1

doramapimod = compound: Cc1ccc(-n2nc(C(C)(C)C)cc2NC(=O)Nc2ccc(OCCN3CCOCC3)c3ccccc23)cc1 [doramapimod]
Procedure, shortened: as §1

bafetinib = compound: Cc1ccc(NC(=O)c2ccc(CN3CC[C@H](N(C)C)C3)c(C(F)(F)F)c2)cc1Nc1nccc(-c2cncnc2)n1 [bafetinib]
Procedure, shortened: as §1

[6] = compound: Cc1cccc(CC(=O)N2CCc3c2ccc(-c2cn(C)c4ncnc(N)c24)c3F)n1
Procedure, shortened: as §1

Sequence of UniProt P53350 (P53350 whole entry, looked up): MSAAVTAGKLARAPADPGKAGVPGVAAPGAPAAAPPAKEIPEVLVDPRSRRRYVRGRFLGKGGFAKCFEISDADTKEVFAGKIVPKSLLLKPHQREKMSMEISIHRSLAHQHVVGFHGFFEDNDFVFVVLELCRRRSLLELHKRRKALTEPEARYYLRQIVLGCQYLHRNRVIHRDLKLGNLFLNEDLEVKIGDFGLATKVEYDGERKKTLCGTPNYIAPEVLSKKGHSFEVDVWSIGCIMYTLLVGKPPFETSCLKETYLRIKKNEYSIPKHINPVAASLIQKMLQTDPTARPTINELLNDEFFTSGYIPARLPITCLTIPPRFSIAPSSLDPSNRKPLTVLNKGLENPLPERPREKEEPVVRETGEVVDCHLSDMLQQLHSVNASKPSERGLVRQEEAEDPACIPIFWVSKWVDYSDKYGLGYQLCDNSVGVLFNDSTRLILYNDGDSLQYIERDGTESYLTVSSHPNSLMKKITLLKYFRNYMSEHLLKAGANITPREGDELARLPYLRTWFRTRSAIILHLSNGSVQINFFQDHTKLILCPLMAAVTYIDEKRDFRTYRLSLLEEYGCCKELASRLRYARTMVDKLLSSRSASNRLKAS
Sequence of UniProt O14744 (O14744 whole entry, looked up): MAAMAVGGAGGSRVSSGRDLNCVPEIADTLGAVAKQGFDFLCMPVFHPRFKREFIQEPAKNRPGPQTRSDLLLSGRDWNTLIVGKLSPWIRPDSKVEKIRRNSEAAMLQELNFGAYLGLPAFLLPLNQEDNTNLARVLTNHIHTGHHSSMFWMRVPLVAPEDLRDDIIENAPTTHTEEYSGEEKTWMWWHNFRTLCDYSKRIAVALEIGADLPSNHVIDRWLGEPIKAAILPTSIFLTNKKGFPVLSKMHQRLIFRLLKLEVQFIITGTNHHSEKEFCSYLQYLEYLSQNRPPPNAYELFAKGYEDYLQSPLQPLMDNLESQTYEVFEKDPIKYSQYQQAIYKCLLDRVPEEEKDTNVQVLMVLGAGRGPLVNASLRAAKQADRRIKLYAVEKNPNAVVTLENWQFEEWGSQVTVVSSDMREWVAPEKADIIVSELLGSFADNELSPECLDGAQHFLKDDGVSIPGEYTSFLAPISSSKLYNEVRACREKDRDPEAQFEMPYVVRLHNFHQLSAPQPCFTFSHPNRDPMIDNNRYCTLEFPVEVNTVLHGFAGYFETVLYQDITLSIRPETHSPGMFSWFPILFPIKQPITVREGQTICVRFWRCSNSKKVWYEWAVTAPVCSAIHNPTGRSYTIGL
Sequence of UniProt Q86UU1 (Q86UU1 whole entry, looked up): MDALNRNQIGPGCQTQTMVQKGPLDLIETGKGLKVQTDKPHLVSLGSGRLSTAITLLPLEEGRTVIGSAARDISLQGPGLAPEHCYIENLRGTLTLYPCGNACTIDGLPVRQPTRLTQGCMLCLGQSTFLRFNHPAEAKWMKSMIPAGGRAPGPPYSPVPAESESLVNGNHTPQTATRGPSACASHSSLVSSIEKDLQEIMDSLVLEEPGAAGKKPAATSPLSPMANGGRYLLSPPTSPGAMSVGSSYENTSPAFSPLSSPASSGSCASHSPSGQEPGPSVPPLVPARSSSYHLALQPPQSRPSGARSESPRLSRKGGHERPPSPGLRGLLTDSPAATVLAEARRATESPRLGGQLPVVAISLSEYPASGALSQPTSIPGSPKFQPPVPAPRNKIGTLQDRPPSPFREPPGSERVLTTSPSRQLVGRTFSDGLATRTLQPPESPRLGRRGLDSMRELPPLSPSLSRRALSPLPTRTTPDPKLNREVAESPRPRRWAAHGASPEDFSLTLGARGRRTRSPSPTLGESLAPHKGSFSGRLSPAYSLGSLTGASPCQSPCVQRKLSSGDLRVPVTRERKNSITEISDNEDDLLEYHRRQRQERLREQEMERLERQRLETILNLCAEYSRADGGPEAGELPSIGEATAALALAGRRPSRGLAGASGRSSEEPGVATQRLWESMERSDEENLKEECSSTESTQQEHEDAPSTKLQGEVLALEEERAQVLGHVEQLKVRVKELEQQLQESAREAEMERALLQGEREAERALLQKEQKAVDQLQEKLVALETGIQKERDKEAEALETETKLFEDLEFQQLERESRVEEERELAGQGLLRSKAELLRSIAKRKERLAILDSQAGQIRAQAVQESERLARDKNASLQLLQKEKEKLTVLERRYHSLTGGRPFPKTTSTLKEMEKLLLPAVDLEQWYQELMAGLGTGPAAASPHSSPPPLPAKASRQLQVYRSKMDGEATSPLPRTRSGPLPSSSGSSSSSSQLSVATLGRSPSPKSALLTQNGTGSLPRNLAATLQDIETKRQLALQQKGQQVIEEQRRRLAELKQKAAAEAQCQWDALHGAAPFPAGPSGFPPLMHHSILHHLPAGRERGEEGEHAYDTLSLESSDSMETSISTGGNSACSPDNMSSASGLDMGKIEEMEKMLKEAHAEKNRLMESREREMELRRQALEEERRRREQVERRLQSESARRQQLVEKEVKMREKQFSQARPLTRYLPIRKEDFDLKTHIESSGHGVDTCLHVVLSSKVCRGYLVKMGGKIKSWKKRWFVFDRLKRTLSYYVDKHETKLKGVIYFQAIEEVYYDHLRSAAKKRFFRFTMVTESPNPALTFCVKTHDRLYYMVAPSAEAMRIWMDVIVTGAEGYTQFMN
Sequence of UniProt P23219 (P23219 whole entry, looked up): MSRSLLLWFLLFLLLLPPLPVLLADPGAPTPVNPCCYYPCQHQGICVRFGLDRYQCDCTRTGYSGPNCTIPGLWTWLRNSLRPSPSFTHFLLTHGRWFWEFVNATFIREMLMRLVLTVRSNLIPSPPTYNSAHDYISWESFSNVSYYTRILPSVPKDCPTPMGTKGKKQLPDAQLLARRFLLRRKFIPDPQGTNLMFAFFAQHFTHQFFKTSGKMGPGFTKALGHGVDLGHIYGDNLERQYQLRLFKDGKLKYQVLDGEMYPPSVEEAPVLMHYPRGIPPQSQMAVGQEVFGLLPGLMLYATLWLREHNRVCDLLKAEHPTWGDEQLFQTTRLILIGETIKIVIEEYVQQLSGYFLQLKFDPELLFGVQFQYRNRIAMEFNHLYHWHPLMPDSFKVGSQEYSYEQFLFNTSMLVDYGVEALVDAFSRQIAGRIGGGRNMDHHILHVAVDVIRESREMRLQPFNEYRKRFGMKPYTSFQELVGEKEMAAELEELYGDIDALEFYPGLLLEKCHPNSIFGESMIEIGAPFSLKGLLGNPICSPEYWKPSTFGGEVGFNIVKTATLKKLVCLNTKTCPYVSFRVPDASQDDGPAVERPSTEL
Sequence of UniProt Q9H4Z3 (Q9H4Z3 whole entry, looked up): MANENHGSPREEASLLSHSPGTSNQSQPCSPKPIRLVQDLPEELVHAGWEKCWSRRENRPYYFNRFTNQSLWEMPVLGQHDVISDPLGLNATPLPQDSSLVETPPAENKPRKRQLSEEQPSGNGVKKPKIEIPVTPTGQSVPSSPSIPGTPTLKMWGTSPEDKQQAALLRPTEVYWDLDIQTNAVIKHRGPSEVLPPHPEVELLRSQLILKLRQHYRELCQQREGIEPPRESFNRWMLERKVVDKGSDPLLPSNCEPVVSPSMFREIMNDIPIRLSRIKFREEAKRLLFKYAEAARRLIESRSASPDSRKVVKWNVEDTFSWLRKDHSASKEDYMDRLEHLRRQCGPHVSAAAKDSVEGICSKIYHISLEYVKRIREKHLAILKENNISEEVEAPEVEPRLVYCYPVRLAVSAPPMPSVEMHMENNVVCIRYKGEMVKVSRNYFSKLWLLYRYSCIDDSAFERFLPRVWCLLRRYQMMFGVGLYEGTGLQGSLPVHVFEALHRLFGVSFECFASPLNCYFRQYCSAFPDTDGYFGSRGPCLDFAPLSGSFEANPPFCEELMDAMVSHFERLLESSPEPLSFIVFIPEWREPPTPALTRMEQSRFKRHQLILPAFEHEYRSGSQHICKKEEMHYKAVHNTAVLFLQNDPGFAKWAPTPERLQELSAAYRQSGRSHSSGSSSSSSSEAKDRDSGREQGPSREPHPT
Sequence of UniProt Q05655 (Q05655 whole entry, looked up): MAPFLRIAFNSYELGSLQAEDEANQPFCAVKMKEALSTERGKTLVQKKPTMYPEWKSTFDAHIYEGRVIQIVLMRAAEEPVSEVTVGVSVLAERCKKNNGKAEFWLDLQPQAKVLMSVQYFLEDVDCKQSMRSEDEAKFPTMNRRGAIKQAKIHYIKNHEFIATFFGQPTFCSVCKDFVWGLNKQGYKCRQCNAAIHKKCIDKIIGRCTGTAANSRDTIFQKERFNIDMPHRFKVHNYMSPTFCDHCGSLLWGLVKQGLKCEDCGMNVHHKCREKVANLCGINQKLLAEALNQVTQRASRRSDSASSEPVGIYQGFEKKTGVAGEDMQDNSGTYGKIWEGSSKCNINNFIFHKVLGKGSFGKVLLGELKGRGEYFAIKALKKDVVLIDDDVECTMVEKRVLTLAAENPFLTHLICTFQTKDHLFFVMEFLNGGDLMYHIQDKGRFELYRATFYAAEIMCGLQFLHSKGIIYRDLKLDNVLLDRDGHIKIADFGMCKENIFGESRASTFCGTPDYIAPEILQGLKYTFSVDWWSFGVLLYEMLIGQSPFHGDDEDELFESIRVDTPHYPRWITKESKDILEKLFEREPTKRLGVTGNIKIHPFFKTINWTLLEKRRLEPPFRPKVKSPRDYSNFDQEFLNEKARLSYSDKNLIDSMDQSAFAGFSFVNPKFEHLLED
Sequence of UniProt O00264 (O00264 whole entry, looked up): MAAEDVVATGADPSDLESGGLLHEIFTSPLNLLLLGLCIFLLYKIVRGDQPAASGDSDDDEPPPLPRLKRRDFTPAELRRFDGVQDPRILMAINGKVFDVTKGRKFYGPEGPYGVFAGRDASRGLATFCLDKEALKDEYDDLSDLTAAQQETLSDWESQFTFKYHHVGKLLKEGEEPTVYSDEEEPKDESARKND
Sequence of UniProt P06454 (P06454 whole entry, looked up): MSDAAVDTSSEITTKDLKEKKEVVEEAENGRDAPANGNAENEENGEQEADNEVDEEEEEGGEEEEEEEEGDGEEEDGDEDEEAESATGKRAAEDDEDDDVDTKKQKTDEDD

| Target | log2 fold change (alvocidib) | log2 fold change (Tubastatin A) | log2 fold change [1] | log2 fold change (defactinib) | log2 fold change [2] | log2 fold change (encorafenib) | log2 fold change [3] | log2 fold change (alisertib) | log2 fold change [4] | log2 fold change (gefitinib) | log2 fold change (lapatinib) | log2 fold change (pictilisib) | log2 fold change (crizotinib) | log2 fold change [5] | log2 fold change (duvelisib) | log2 fold change (gandotinib) | log2 fold change (tozasertib) | log2 fold change (doramapimod) | log2 fold change (bafetinib) | log2 fold change [6] |
| --- | --- | --- | --- | --- | --- | --- | --- | --- | --- | --- | --- | --- | --- | --- | --- | --- | --- | --- | --- | --- |
| PHLDB1 (UniProt Q86UU1) | -0.067 | -0.1 | -0.031 | 0.023 | 0.049 | -0.041 | -0.05 | 0.009 | -0.037 | 0.017 | -0.052 | 0.034 | -0.154 | -0.06 | -0.028 | 0.073 | -0.047 | 0.076 | -0.112 | 0.031 |
| PCIF1 (UniProt Q9H4Z3) | 0.038 | 0.006 | -0.024 | 0.051 | 0.02 | 0.017 | 0.02 | 0.04 | 0.01 | -0.051 | -0.059 | -0.016 | -0.001 | -0.239 (active) | 0.216 | 0.074 | -0.003 | 0.017 | -0.059 | 0.09 |
| PLK1 (UniProt P53350) | 0.059 | -0.108 | -0.347 (active) | -0.268 | 0.006 | 0.097 | -0.034 | -0.003 | -0.023 | 0.003 | -0.024 | 0.013 | -0.179 | 0.168 | 0.043 | -0.088 | 0.003 | 0.03 | -0.019 | -0.055 |
| POC5 (UniProt Q8NA72) | -0.048 | -0.046 | 0.054 | 0.154 | 0.06 | 0 | -0.048 | -0.018 | -0.009 | 0.042 | -0.133 | -0.12 | 0.02 | 0.022 | -0.041 | 0.107 | -0.086 | -0.023 | 0.051 | 0.031 |
| PRKCSH (UniProt K7ELL7) | 0.048 | 0.073 | -0.026 | 0.006 | -0.013 | 0.048 | -0.002 | 0.018 | 0.083 | -0.12 | -0.009 | 0.028 | 0.061 | 0.181 | 0.1 | -0.047 | 0.062 | -0.044 | 0.031 | -0.019 |
| PCF11 (UniProt O94913) | -0.018 | -0.12 | 0.002 | 0.041 | 0.078 | 0.036 | -0.021 | 0.009 | 0.042 | 0.002 | -0.017 | -0.014 | -0.018 | 0.058 | 0.005 | -0.086 | -0.004 | -0.031 | -0.021 | -0.017 |
| PDCD6IP isoform 2 (UniProt Q8WUM4) | 0.033 | -0.088 | -0.005 | -0.022 | -0.02 | -0.01 | 0.188 | 0.014 | 0.003 | -0.003 | 0 | -0.015 | -0.015 | 0.071 | -0.009 | -0.09 | 0.024 | -0.008 | -0.006 | -0.019 |
| PTMA (UniProt P06454) | 0.194 | 0.09 | -0.104 | 0.049 | 0.007 | -0.003 | -0.038 | 0.01 | 0.042 | 0.014 | -0.059 | -0.014 | 0.08 | 0.505 (active) | 0.009 | -0.277 | 0.012 | -0.031 | 0.058 | -0.375 (active) |
| PGRMC1 (UniProt O00264) | -0.026 | 0.01 | -0.022 | 0.02 | -0.014 | 0.006 | -0.258 (active) | 0.006 | 0.006 | 0.03 | 0.001 | -0.023 | 0.057 | -0.011 | -0.024 | 0.047 | 0.035 | -0.052 | 0.004 | 0.018 |
| PCBP2 (UniProt H3BRU6) | 0.033 | -0.116 | 0.082 | 0.061 | 0.018 | 0.04 | 0.017 | -0.023 | 0.072 | -0.145 | 0.116 | -0.021 | -0.04 | 0.044 | 0.028 | 0.01 | -0.112 | -0.119 | 0.079 | -0.041 |
| PRMT5 (UniProt O14744) | 0.318 (active) | -0.009 | 0.008 | -0.019 | 0.013 | -0.015 | -0.099 | 0 | 0.011 | -0.023 | -0.029 | -0.012 | 0 | -0.02 | 0.158 | 0.011 | 0.017 | -0.004 | -0.021 | -0.008 |
| PRKCD (UniProt Q05655) | -0.082 | 0.036 | -0.012 | -0.032 | -0.003 | -0.009 | 0.056 | -0.031 | 0.235 (active) | 0.002 | -0.143 | 0.003 | -0.011 | -0.135 | 0.024 | 0.009 | 0.015 | 0.005 | -0.069 | 0.007 |
| PWP1 (UniProt Q13610) | 0.063 | -0.017 | -0.012 | 0.002 | -0.046 | 0.046 | -0.013 | -0.014 | 0.008 | -0.017 | 0.041 | -0.001 | 0.003 | 0.488 (active) | 0.055 | -0.052 | 0 | -0.125 | 0.032 | -0.084 |
| QKI (UniProt Q96PU8) | -0.058 | -0.005 | 0.024 | 0.029 | -0.02 | 0.045 | -0.206 | 0.069 | 0.009 | 0.021 | -0.002 | 0.015 | 0.047 | -0.212 (active) | -0.017 | 0.163 | -0.021 | -0.043 | -0.056 | 0.155 |
| PTGS1 isoform 6 (UniProt P23219) | -0.154 | 0.023 | -0.052 | -0.119 | -0.057 | -0.008 | 0.027 | -0.051 | 0.021 | -0.011 | 0.004 | -0.068 | 0.007 | -0.236 (active) | -0.001 | 0.109 | 0.029 | 0.036 | -0.079 | 0.093 |
| PDIA4 (UniProt P13667) | 0.025 | 0.05 | -0.008 | -0.042 | -0.012 | -0.011 | -0.027 | -0.007 | -0.001 | -0.011 | -0.018 | 0.006 | 0.09 | 0.029 | -0.011 | -0.026 | 0 | -0.057 | 0.014 | -0.045 |
